# How the values were obtained:
# Conditions in all cases: concentration: 1 μM, replicates: in singlicate; n = 1
# AAK1 = tested on: AAK1
# ABL1-nonphosphorylated = tested on: ABL1-nonphosphorylated
# ABL1-phosphorylated = tested on: ABL1-phosphorylated
# ABL2 = tested on: ABL2
# ACVR1B = tested on: ACVR1B
# ACVR1 = tested on: ACVR1
# ACVR2A = tested on: ACVR2A
# ACVR2B = tested on: ACVR2B
# ACVRL1 = tested on: ACVRL1
# ADCK3 = tested on: T1, ADCK3
# T1 construct: gene CABC1
# 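Note: KINOMEscan kinase panel screen.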
SMILES,%Inh (AAK1) [%],%Inh (ABL1-nonphosphorylated) [%],%Inh (ABL1-phosphorylated) [%],%Inh (ABL2) [%],%Inh (ACVR1B) [%],%Inh (ACVR1) [%],%Inh (ACVR2A) [%],%Inh (ACVR2B) [%],%Inh (ACVRL1) [%],%Inh (ADCK3) [%]
COc1cc(Nc2ccnc3cc(-c4ccncc4)ccc23)cc(OC)c1OC.Cl [GW494610],0,97.9,99.4,93,86,99.5,0,54,88,98.6
N#Cc1cnc2cc(-c3cnc(CNCCN4CCOCC4)s3)ccc2c1Nc1ccc(Oc2ccccc2)cc1 [GW664114],31,97.4,49,58,0,0,0,0,0,0
Cc1nn2c(=O)cc(N3CCO[C@H](C)C3)nc2n1Cc1cccc(Cl)c1Cl [GSK2373693],1,0,0,14,22,0,14,0,0,15
CN(c1ccc(NC(=O)Nc2cccc(Cl)c2)cc1)c1ccnc(N)n1.Cl [GW830707],0,0,0,3,4,0,0,0,9,0
COc1cccc(-c2nc(-c3ccccc3)[nH]c2-c2ccncc2)c1 [SB-610250],2,0,8,27,0,24,0,0,2,8
CC(C)c1nc(-c2ccc(F)c(NS(=O)(=O)c3c(F)cccc3F)c2)c(-c2ccnc(Nc3ccc(N4CCOCC4)nc3)n2)s1 [GSK1804250],7,99.8,98.8,99.3,91.9,87,0,75,52,99.4
COc1cccc(NC(=O)NCCNc2ccnc(Nc3ccc(F)cc3)n2)c1 [GSK1379879],0,0,0,6,0,0,0,0,0,14
CCNc1nccc(-c2c(-c3ccc(F)cc3)ncn2C2CCN(C)CC2)n1,20,30,7,0,0,0,0,0,0,12
COc1ccc(C)c(Nc2ccnc(Nc3ccc(-c4cnc[nH]4)cc3)n2)c1.Cl [GW784041],29,95.4,97.1,92.8,74,99,93.5,93.3,91.7,40
Cn1cc(-c2ccc3c(c2)CCN3C(=O)Cc2cc(F)cc(F)c2F)c2c(N)ncnc21 [GSK2634140],0,82,29,57,15,0,0,0,0,6
Fc1cc(Cl)ccc1Nc1ccnc2cc(-c3ccc(CN4CCSCC4)o3)ccc12 [GW560106],4,95.9,98.7,89,21,84,14,91,49,3
O=C(O)C(F)(F)F.O=c1[nH]ccc2nc(N[C@@H]3CCNC3)nc(Nc3ccc4c(c3)S(=O)(=O)CC4)c12 [GSK2181306],87,53,66,26,0,15,0,3,0,14
CC(C)(C)c1ccc(C(=O)Nc2cn3cc(-n4ccnc4)ccc3n2)cc1,12,44,21,22,7,0,10,8,0,2
Fc1cc(Cl)ccc1Nc1ccnc2cc(-c3ccc(CN4CCOCC4)o3)ccc12 [GW560109],0,99.5,99.8,96.4,0,86,22,88,65,0
CN(C)CCNS(=O)(=O)c1ccc(-c2ccnc3[nH]ccc23)cc1 [GSK977620],21,0,0,8,6,0,0,0,0,10
CCn1cnc2c(NCc3ccccc3)ncnc21 [SKF-96418],0,21,9,0,0,0,0,0,0,0
Cc1cccc(Nc2nc(N[C@H]3CCCC[C@H]3N)ncc2C(N)=O)c1.Cl [GSK986310],55,0,8,24,0,5,0,11,0,17

SMILES,%Inh (AAK1) [%],%Inh (ABL1-nonphosphorylated) [%],%Inh (ABL1-phosphorylated) [%],%Inh (ABL2) [%],%Inh (ACVR1B) [%],%Inh (ACVR1) [%],%Inh (ACVR2A) [%],%Inh (ACVR2B) [%],%Inh (ACVRL1) [%],%Inh (ADCK3) [%]
CN(C)c1ncnc2nc[nH]c12 [SKF-31736],30,38,27,0,0,1,0,0,0,0
Cl.Cl.NC(CNC(=O)c1cc(Br)c(-c2ccnc3[nH]ccc23)s1)c1ccccc1 (stereo not drawn) [GSK1322949],82,21,10,25,0,38,0,10,0,40
CNc1nccc(-c2ccc3c(N)n[nH]c3c2)n1 [GSK2206003],74,7,3,20,10,7,8,67,0,1
O=C(Nc1n[nH]c2nc(-c3ccccc3O)ccc12)C1CC1 [SB-711880],17,68,44,55,0,0,0,0,0,3
Cc1cccc(Nc2nc(NCCN)ncc2C(N)=O)c1 [GSK1292139],78,5,28,0,0,0,0,0,0,5
Cc1ccc(NC(=O)c2ccnc(N3CCCCC3)c2)cc1-c1ccc(C(=O)NCC2CC2)cc1 [GW775610],0,55,0,54,0,0,0,0,0,0
NCCC(NC(=O)c1cc(Br)c(-c2ccnc3[nH]ccc23)s1)c1ccccc1.O=C(O)C(F)(F)F.O=C(O)C(F)(F)F (stereo not drawn) [GSK1307810],66,0,0,8,43,15,0,0,0,52
N#CC1(c2cccc(C(=O)Nc3cccc(Oc4ccc5nc(NC(=O)C6CC6)sc5n4)c3)c2)CC1,3,100,98.7,95,0,0,3,1,0,40
Nc1ncc(-c2cn[nH]c2)c2scc(-c3ccc4c(c3)CCN4C(=O)Cc3ccccc3)c12 [GSK2593067],52,99.2,81,89,0,0,0,16,0,0
Cn1cc(-c2cnc(N)c3c(-c4ccc5c(c4)CCN5C(=O)Cc4ccccc4)csc23)cn1 [GSK2593074],0,99.7,89,81,9,7,0,0,0,7
COc1cc(Nc2nccc(N3CCC(NC(=O)Nc4ccc5c(c4)OCO5)C3)n2)cc(OC)c1OC (stereo not drawn) [GSK1379766],66,0,0,0,0,11,0,0,0,0
CN(c1ccc2c(c1)nc(NCc1ccccc1)n2C)c1ccnc(Nc2ccc(CS(C)(=O)=O)cc2)n1.Cl [GW811603],16,98.9,66,54,0,0,0,0,0,0
O=C(Nc1n[nH]c2nc(-c3cccc(O)c3)ccc12)C1CC1 [SB-711805],33,94.2,88,27,13,32,43,74,0,0
c1ccc(Oc2ccc(Nc3ccnc4cc(-c5ccc(CN6CCCCC6)o5)ccc34)cc2)nc1 [GW567143],0,85,24,24,0,0,32,0,0,0
CS(=O)(=O)c1cccc(CNc2nc(Nc3ccc4c(c3)CCC(=O)N4)ncc2C(F)(F)F)c1,21,54,16,0,0,0,0,0,0,0
O=C(Nc1n[nH]c2cc(-c3cccs3)ccc12)C1CC1 [SB-731284],73,81,61,0,0,0,0,17,0,0

# — publication PMC5540273 (PLoS ONE, 2017)
